Screening results: PubChem, several laboratories
Bim-Mcl-1 = human Bim-Mcl-1 interaction inhibition; Q07820; Bead-based flow cytometry, Bim peptide-Mcl-1 binding; inhibition, % at 10 µM; 0.1% of 190,000 active; in the data active = inhibition above about 40%;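 also: 0% = no compound tracer wells and 100% = peptide blocker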
Mcl1-Bid inh = disrupts binding of human Mcl-1 to Bid peptide; AID 1021; inhibition, % at 21.7 µM; 0.97% of 220,000 active; TR-FRET Mcl-1/Bid-Dy647 peptide binding, 1536-well;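 active = compounds that cut the binding signal by more than half at the single screening dose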;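 also: His-tagged Mcl-1 with europium anti-His antibody binding Bid BH3 peptide; 0% = Mcl-1 plus peptide wells and 100% = peptide-only wells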
p47phox inh = blocks human p47phox regulatory protein of NADPH oxidases; P14598; p47phox/p22phox peptide binding, fluorescence polarization, 2 h; inhibition, % at 24.7 µM; 0.53% of 220,000 active;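 active = inhibition above about 30%, limit read from the data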;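 also: 0% = p47phox with labelled peptide and 100% = labelled peptide alone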
Mcl1 Noxa PPI = Mcl-1/Noxa interaction inhibition; TR-FRET Mcl-1/Noxa peptide binding, 2 h; inhibition, % at 21.7 µM; 1.5% of 220,000 active; AID 1022; Q07820;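 active = compounds that cut the protein-peptide binding signal by more than 50% relative to plate controls in a single-dose test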;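 also: His-tagged Mcl-1 with rhodamine Noxa BH3 peptide and terbium anti-His antibody; 0% = Mcl-1 plus Noxa peptide wells and 100% = peptide-only wells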
14-3-3 Bad inh = disrupts binding of bovine 14-3-3 zeta to phospho-Bad peptide. TR-FRET 14-3-3zeta/Dy647-pBad peptide displacement, 1 h. inhibition, % at 21.7 µM. 0.71% of 220,000 active;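 active = inhibition above about 70%, limit read from the data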;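 also: 0% = full 14-3-3 plus peptide FRET controls and 100% = background without 14-3-3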
Target sequence (P63103 whole entry, looked up): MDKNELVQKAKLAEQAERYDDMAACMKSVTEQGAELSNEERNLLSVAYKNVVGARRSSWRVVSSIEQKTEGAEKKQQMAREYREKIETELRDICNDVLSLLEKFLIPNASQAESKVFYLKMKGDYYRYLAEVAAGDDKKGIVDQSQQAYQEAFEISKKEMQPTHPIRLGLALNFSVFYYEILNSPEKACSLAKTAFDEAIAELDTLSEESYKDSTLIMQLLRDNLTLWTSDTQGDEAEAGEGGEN
m-calpain inh = inhibitors of pig calpain II; inhibition, % at 16 µM; purified calpain II, fluorogenic peptide substrate, 30 min; 0.37% of 220,000 active;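 active = inhibition above about 50%, limit read from the data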
* = called active by the depositor; x = not tested or not shown; + = active, no number; [ ] = remark or other dose. Shown are actives, neighbours in structure and some others; about 3.4% of the full set was active somewhere.

SMILES | Bim-Mcl-1 | Mcl1-Bid inh | p47phox inh | Mcl1 Noxa PPI | 14-3-3 Bad inh | m-calpain inh
COCC(=O)NC1(c2nnnn2CCOC(=O)Nc2ccc(Cl)cc2)CCCCC1 | 0 | 5 | -12 | 17 | 17 | 30
COc1cccc(NC(=O)CN(C)CC(=O)NC(C)c2ccccc2)c1 (stereo unspecified) | x | 3 | -2 | -8 | 0 | 28
CC(C)N1C(=O)/C(=C\c2nc3ccccc3c(=O)[nH]2)c2ccccc21 | -1 | 70* | -1 | 55* | 50 | 25
COC(=O)c1ccc(C)c(NC(=O)CCNC(=O)c2ccc([N+](=O)[O-])cc2)c1 | 46* | -11 | -2 | 15 | 0 | -12
CCc1cccc(C)c1NC(=S)NCC1CCN(c2ccc(OC)cc2)C1 (stereo unspecified) | 0 | -31 | -5 | 48 | -8 | -26
Cn1c(=O)c(Nc2ccc(O)cc2)c2c3c(cccc31)C(=O)c1ccccc1-2 | 0 | -12 | 6 | 66* | -13 | -70
O=S(=O)(c1ccc2c(c1)oc1ccccc12)N1CCOCC1 | 0 | 3 | -10 | 8 | +[fluorescence artefact?] | 7
Cc1ccc(NC(=O)C2C(C(=O)O)C3C=CC2C32CC2)cc1 (stereo unspecified) | -3 | -11 | 2 | -9 | 39 | -1
O=C(O)Cc1sc(N/N=C\c2ccccc2)nc1-c1ccccc1 | -3 | -35 | -6 | 62* | -11 | 17
FC(F)(F)c1cccc(Cc2noc(CN3CCCC(OCc4ccccn4)C3)n2)c1 (stereo unspecified) | 9 | -4 | 0 | 12 | 2 | -3
O=C(Nc1nc2ccccc2[nH]1)c1ccc(Cl)c([N+](=O)[O-])c1 | 0 | 9 | -17 | 82* | 35 | 4
Cc1nn(C)c(C)c1C1C(C#N)=C(N)OC2=C1C(=O)CCC2 (stereo unspecified) | -1 | -19 | 6 | -3 | 14 | 15
CCO/C([O-])=N/c1sn[n+](C)c1C | x | -23 | 6 | 20 | -2 | 7
COc1ccccc1NC(=O)Nc1ccc(CC#N)cc1 | x | -8 | -8 | 4 | -1 | -3
CCCS(=O)(=O)N1CCCC(C(=O)NC2CCCCC2)C1 (stereo unspecified) | 1 | -3 | -8 | -9 | -13 | -8
Cc1cccc(SC2CCN(Cc3nc(CC4CC4)no3)CC2)c1 | -5 | -38 | 41* | 2 | -5 | 15
COc1ccc(N=C2NC(=O)/C(=C\c3ccco3)S2)cc1 | 0 | -56 | -18 | 45 | 0 | -35
O=C(NNc1c2ccccc2nc2ccccc12)c1ccccc1O | -18 | 23 | 25 | 64* | 3 | -5
CC1CC(C)CN(C(=O)C(C)N(C)CC(=O)Nc2ccc(Cl)cc2)C1 (stereo unspecified) | -2 | 37 | x | 9 | 33 | 25
c1ccc(Nc2cccc(Nc3ccccc3)n2)cc1 | 32 | -21 | -15 | 72* | -6 | -4
COc1cccc(COc2nc3c(c(=O)n(C)c(=O)n3C)n2C)c1 | 7 | -14 | -4 | -13 | -2 | 76*
CCCCCCSc1nsc(NC(=O)CCC)n1 | -1 | -28 | 0 | 8 | -10 | -16
CCOc1cccc(/C(O)=C2/C(=O)C(=O)N(Cc3ccco3)C2c2ccncc2)c1 (stereo unspecified) | 0 | -80 | -11 | 11 | 74* | 27
NC(=O)c1ccc(Nc2nnc(-c3ccc(O)cc3)c3ccccc23)cc1 | -4 | 13 | -11 | 52* | 25 | -76
O=C(NNC(=O)c1cccnc1SCc1cccc([N+](=O)[O-])c1)c1ccccn1 | -5 | -12 | -1 | -33 | -4 | -53
SMILES | Bim-Mcl-1 | Mcl1-Bid inh | p47phox inh | Mcl1 Noxa PPI | 14-3-3 Bad inh | m-calpain inh
O=C(/C=C/c1ccccc1)c1ccc(NC2=NCCCS2)cc1 | -2 | 12 | -12 | 84* | -6 | -22
CCCN1C(=O)/C(=C/c2nc3ccccc3c(=O)[nH]2)c2ccccc21 | -5 | 42 | 23 | 44 | 6 | -32
COCCNC(=S)N1CCN(S(C)(=O)=O)CC1 | 1 | -39 | 5 | 5 | -2 | 27
CCCCCCN1C=C/C(=C\C=C(C#N)C#N)c2ccccc21 | 2 | -42 | 128* | -25 | -5 | 8
O=C(/C=C/c1ccco1)Nc1cc(Cl)ccc1C(=O)O | -2 | 0 | -4 | 22 | 12 | 17
Cc1c(NC(=O)C(C)OC(=O)c2c3c(nc4ccccc24)CCC3)c(=O)n(-c2ccccc2)n1C (stereo unspecified) | -5 | -19 | -5 | 54* | -5 | -17
O=C(CN1CCCCC1)N1c2ccccc2CCc2ccccc21 | 0 | -27 | -12 | 10 | -14 | -25
O=C(O)[C@H](Cc1ccccc1)N1Cc2ccccc2C1=O | 0 | 72* | 0 | 19 | 63 | -15
